In PubChem BioAssay (Tox21) one finds Potency and outcome data, which are given here for nine compounds.

Molecules are shown by their SMILES. Values joined by “and” are separate entries in the source; they are usually repeats but may differ in a detail not shown here. Equal entries are not always repeated. Records with an inconclusive call do not appear. Active and inactive are the calls of the source. Unless noted, calls come from the whole dose curve; as a rule, active = well fitted curve in the direction sought with a large enough effect in the repeat runs; inconclusive = weak or mixed curves; inactive = no such curve, though single readings can be large; an effect the other way counts as inactive or inconclusive.

The nature of assay [1]: qHTS assay to identify small molecule agonists of the vitamin D receptor (VDR) signaling pathway - cell viability counter screen (AID 743224). Note: series mostly up to about 63 µM; nearly all actives have a fitted effect of over 50% in size. In outline: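 Cells: VDR-bla, 2,000/well, settled 4 h. Treatment: compounds in DMSO, 16 h, 37C/5% CO2. Readout: CellTiter-Glo luminescence after 30 min RT.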
Assay [2] is described as follows: qHTS assay to identify small molecule antagonists of the vitamin D receptor (VDR) signaling pathway - cell viability counter screen (AID 743225). Note: nearly all actives have a fitted effect of over 50% in size. In outline: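 HEK293T VDR-bla; cpd + 1a,25-(OH)2D3 3 nM final, 16 h 37C/5% CO2; B/G FRET substrate 2 h RT; then CellTiter-Glo 30 min RT, luminescence.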
Assay [3] is described as follows: qHTS assay to identify small molecule agonists of the NFkB signaling pathway (AID 1159509; active = well fitted curve in the direction sought with a large enough effect in the signal ratio in the repeat runs, not every such curve was filed as active; the % refers to the signal ratio; note: series mostly up to about 61 µM). In outline:
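Readout: FRET fluorescence, 405 nm excitation, 460/530 nm emission; beta-lactamase expression disrupts FRET. Cells: ME-180 stably carrying NF-kB-driven bla reporter. Compound exposure 5 hr, 37 C, 5% CO2.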

Assay [4] is described as follows: qHTS assay to identify small molecule agonists of the NFkB signaling pathway - cell viability counter screen (AID 1159515; calls by dose curve; note: series mostly up to about 61 µM; nearly all actives have a fitted effect of over 55% in size). In outline:
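Cells are seeded (2,000 NFkB-bla ME-180 per well), rested overnight, and dosed with DMSO-dissolved compounds for 5 hr at 37 C. Viability is then read by CellTiter-Glo luminescence after 30 min at room temperature.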
For orientation: qHTS replaces the single test concentration by a dilution series.

Assay [5] is described as follows: qHTS assay to identify small molecule agonists of the endoplasmic reticulum stress response signaling pathway (AID 1159516; active = well fitted activation curve with a large enough effect in the signal ratio in the repeat runs, not every such curve was filed as active; the % refers to the signal ratio). In outline: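 Cells are seeded at 1,500 per well and incubated overnight. Compounds in DMSO are added for 5 hr at 37 C, then beta-lactamase FRET substrate for 2 hr at room temperature, and fluorescence at 460 and 530 nm is measured.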
The nature of assay [6]: qHTS assay to identify small molecule agonists of the endoplasmic reticulum stress response signaling pathway - cell viability counter screen (AID 1159517; calls by dose curve;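 note: HeLa cells carrying an ER stress response element beta-lactamase reporter; series mostly up to about 61 µM; nearly all actives have a fitted effect of over 50% in size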). In outline: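 After overnight attachment, ESRE-bla HeLa cells were treated with Tox21 library compounds for 5 hr. CellTiter-Glo luminescence, read 30 min post-addition at room temperature, reported viability.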
A short description of assay [7]: qHTS assay to identify small molecule antagonists of the retinoid-related orphan receptor gamma (ROR-gamma) signaling pathway - cell viability counter screen (AID 1159520). Note: nearly all actives have a fitted effect of over 50% in size. In outline: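 Cytotoxicity was read from cellular ATP (CellTiter-Glo luminescence) after 16 hr at 37 C with 1 uM doxycycline induction. The inducer was added 2 hr after compound transfer to Tet-on ROR gamma CHO cells.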

The nature of assay [8]: qHTS assay to identify small molecule agonists of the AP-1 signaling pathway (AID 1159526; calls by dose curve).
Assay [9] concerns the target Retinoic acid receptor RXR-alpha (Homo sapiens) (UniProt P19793). The assay is described as follows: qHTS assay to identify small molecule agonists of the RXR signaling pathway (AID 1159527; calls by dose curve; note: nearly all actives have a fitted effect of over 35% in size). In outline:
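Cells plated at 2,000/well, rested 5 hr at 37 C, pin-dosed with DMSO compound solutions, incubated 16 hr, then loaded with B/G FRET substrate for 2 hr at RT before dual-emission fluorescence reading.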

Assay [10] in a line: qHTS assay to identify small molecule agonists of the RXR signaling pathway - cell viability counter screen (AID 1159529). In outline:
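Steps: seed RXR-alpha-UAS-bla HEK 293T cells in assay medium containing 2% charcoal-stripped FBS; incubate 5 hr; add compounds in DMSO; incubate 16 hr at 37 C; after the bla read, add CellTiter-Glo and read luminescence at 30 min.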

The nature of assay [11]: qHTS assay to identify small molecule antagonists of the retinoid acid receptor (RAR) signaling pathway - cell viability counter screen (AID 1159551). Note: nearly all actives have a fitted effect of over 35% in size. In outline: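 Cells (C3RL4) are plated, incubated overnight, dosed with compound in DMSO, then given retinol at 1 uM final. After 6 h at 37 C, CellTiter-Glo is added and luminescence read following 30 min at room temperature.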

Assay [12] deals with Nuclear receptor ROR-gamma (Homo sapiens) (UniProt P51449). The assay is described as follows: qHTS assay to identify small molecule antagonists of the retinoid-related orphan receptor gamma (ROR-gamma) signaling pathway (AID 1159521; note: nearly all actives have a fitted effect of over 50% in size; note: potency is the fitted concentration of half-maximal effect). In outline:
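Cells were plated, rested 4 h at 37 C, exposed to compounds for 2 h, then given 1 uM final doxycycline hyclate to induce RORγ expression. After 16 h, ONE-Glo luminescence from the ROR response element reporter was measured.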

Assay [13] is described as follows: qHTS assay to identify small molecule agonists of the AP-1 signaling pathway - cell viability counter screen (AID 1159525; calls by dose curve; note: nearly all actives have a fitted effect of over 55% in size). In outline:
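Intracellular ATP by Cell Titer Glo luminescence (30 min, RT) in the same ME-180 AP-1-bla wells after the 5 h compound exposure at 37 °C. Normalised to tetra n-octyl ammonium bromide and DMSO controls.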

The nature of assay [14]: qHTS assay to identify small molecule antagonists of the retinoic acid receptor (RAR) signaling pathway (AID 1159552; note: nearly all actives have a fitted effect of over 50% in size; note: potency is the fitted concentration of half-maximal effect). In outline:
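Retinol at 1 uM final stimulated RARE-luciferase expression in C3RL4 cells exposed to test compounds for 6 hr at 37 C. Reduced luminescence, read 30 min after detection reagent, indicated pathway antagonism.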

Assay [15] in a line: qHTS assay to identify small molecule agonists of the retinoic acid receptor (RAR) signaling pathway (AID 1159553). In outline: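 Seed C3RL4 reporter cells at 1,000 per well and incubate overnight at 37 C. Add compounds in DMSO, incubate 6 hr. Add luciferase reagent, wait 30 min at room temperature, read luminescence.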
Assay [16] can be described thus: qHTS assay to identify small molecule antagonists of the estrogen related receptor (ERR) signaling pathway - cell viability counter screen (AID 1224818). Note: series mostly up to about 46 µM. In outline: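 ERR cells, 2,000/well; 6 h settle at 37 C/5% CO2; compound pin transfer (DMSO); 17.5 h at 37 C; CellTiter-Fluor, 30 min, fluorescence read.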
Assay [17] in a line: qHTS assay to identify small molecule antagonists of the estrogen related receptor signaling pathway with the pleiotropic PPARgamma coactivator (PGC) cell viability counter screen (AID 1224822; note: series mostly up to about 46 µM). In outline: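 Multiplexed viability counter screen run in PGC/ERR cells treated with compounds for 17.5 h at 37 C; live-cell protease signal measured by CellTiter-Fluor fluorescence.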

The nature of assay [18]: qHTS assay to identify small molecule antagonists of the estrogen related receptor (ERR) signaling pathway (AID 1224819). In outline: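 qHTS in ERR cells, 2,000/well, 1536 format. Cpd (DMSO) added after 6 h settle, 18 h 37 C. One-Glo luminescence, 30 min RT.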
Assay [19] in a line: qHTS assay to identify small molecule agonists of the estrogen related receptor (ERR) signaling pathway (AID 1224820). In outline: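 Luminescence readout (One-Glo, 30 min RT) from NTP-supplied ERR cell line exposed to compounds for 18 h at 37 C. Cells seeded 2,000 per well and pre-incubated 6 h before pin-tool compound transfer.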
Assay [20] deals with estrogen-related receptor alpha (ERRalpha) with PGC-1alpha coactivator, human. The assay is described as follows: qHTS assay to identify small molecule antagonists of the estrogen related receptor signaling pathway with the pleiotropic PPARgamma coactivator (PGC) (AID 1224821; calls by dose curve). In outline: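 PGC/ERR reporter cells; 6 h pre-incubation 37 C/5% CO2; pin-tool compound in DMSO, 18 h 37 C; One-Glo added, 30 min RT; luminescence read. qHTS antagonist mode.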

Retinoic acid receptor RXR-alpha (Homo sapiens), sequence (P19793 whole entry, looked up): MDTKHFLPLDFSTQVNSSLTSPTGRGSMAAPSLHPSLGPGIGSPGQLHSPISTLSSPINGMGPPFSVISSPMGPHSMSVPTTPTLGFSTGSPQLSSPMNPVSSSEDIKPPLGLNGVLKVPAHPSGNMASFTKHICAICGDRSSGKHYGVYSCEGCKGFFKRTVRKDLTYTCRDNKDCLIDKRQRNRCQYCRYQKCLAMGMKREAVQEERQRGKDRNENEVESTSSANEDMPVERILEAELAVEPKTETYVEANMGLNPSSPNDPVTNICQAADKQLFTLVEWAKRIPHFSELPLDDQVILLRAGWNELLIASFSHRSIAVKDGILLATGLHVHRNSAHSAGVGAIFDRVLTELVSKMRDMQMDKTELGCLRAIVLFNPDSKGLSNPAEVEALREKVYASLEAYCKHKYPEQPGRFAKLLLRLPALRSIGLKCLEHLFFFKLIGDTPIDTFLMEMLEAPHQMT

Consider `COCC(C)O` (stereo not drawn), for which the Potency entry in assay [1], in assay [2], in assay [6], in assay [7], in assay [8] and in assay [9] was “inactive” each time. Moreover, the Potency entry in assay [10] and in [11] was “inactive” in each case. The compound was classed as inactive in assay [3], in [4] and in assay [5].

On to `CC(C)(C)C(=O)C1C(=O)c2ccccc2C1=O`, for which the Potency entry in [1], in [2], in assay [6], in assay [13], in [8] and in [9] was “inactive” throughout. The Potency entry in assay [10], in assay [11], in assay [14] and in assay [15] was “inactive” throughout. Also, the result in assay [3], in assay [4] and in [5] was inactive. Further, the Potency in assay [12] is 17.1 µM (active) and 30.6 µM (active).

As to `CCCCC(CC)C(=O)OCCOCCOCCOC(=O)C(CC)CCCC` (stereo not drawn), the Potency entry in assay [1], in assay [2], in assay [6], in assay [7], in assay [12] and in assay [13] was “inactive” in each case. Besides, the Potency result in [8], in assay [9], in assay [10], in assay [11], in assay [14] and in [15] was “inactive” each time. Further, the compound was called inactive in [3], in assay [4] and in assay [5].

As to `NS(=O)(=O)c1cc2c(cc1Cl)NC=NS2(=O)=O`, the Potency result in assay [1], in [2], in [6], in assay [7], in assay [12] and in assay [8] was “inactive” each time. Moreover, the Potency entry in assay [9], in assay [10], in assay [11], in assay [14] and in assay [15] was “inactive” throughout. Besides, the result in [3], in assay [5], in assay [16] and in [17] was inactive.

With `Cc1cc(NS(=O)(=O)c2ccc(N)cc2)no1`, the Potency entry in assay [1], in [2], in assay [6], in assay [7], in assay [12] and in [13] was “inactive” throughout. In addition, the Potency result in assay [8], in [10], in assay [11] and in [15] was “inactive” throughout. Besides, the compound was called inactive in assay [3].

`CCOC(=O)/C=C\C(=O)OCC`: the Potency entry in assay [1], in assay [2], in assay [6], in [7], in assay [12] and in assay [8] was “inactive” in each case. Moreover, the Potency result in assay [9], in assay [10], in [11], in assay [14] and in assay [15] was “inactive” throughout. For the same compound, the outcome in assay [3] and in [4] was inactive.

With `OCCOCCOCCOCCO`, the Potency result in assay [1], in assay [2], in [6], in assay [7], in [12] and in [13] was “inactive” each time. Moreover, the Potency entry in [8], in assay [9], in assay [10] and in assay [11] was “inactive” in each case. The compound was classed as inactive in assay [3] and in [4].

In the case of `O=S(=O)(O)CCS`, the Potency result in assay [1], in [2], in assay [6], in assay [7], in [12] and in assay [13] was “inactive” throughout. Also, the Potency entry in assay [8], in assay [9], in [10] and in [11] was “inactive” throughout. The compound was called inactive in assay [3] and in assay [5].

For `CC#C[C@]1(O)CC[C@H]2[C@@H]3CCC4=CC(=O)CCC4=C3[C@@H](c3ccc(N(C)C)cc3)C[C@@]21C`, the Potency result in assay [1], in [2], in [6], in assay [7], in assay [8] and in assay [10] was “inactive” in each case. In addition, the Potency entry in assay [11] and in assay [19] was “inactive” throughout. The call in assay [3], in assay [5] and in assay [16] was inactive. For the same compound, the Potency in [12] is 30.6 µM (active) and 26.6 µM (active); in [14], 27.3 µM (active) and 26.6 µM (active); in [18], 22 µM (active); in assay [20] it was 21.1 µM (active).
